{
  "source": "PubChem BioAssay AID720650",
  "about": "(Broad Institute, 2013)",
  "note": "Activity calls are given as the source filed them. The rule behind the calls is not given here.",
  "data": [
    {"assay": "Biochemical counterscreen for C difficile toxins, absence of UDPG, inhibitor dose response (AID 720650)", "settings": "series mostly up to 19.5 µM", "values": [
      {"smiles": "COc1ccc(Cl)cc1NC(=O)Cn1c(NCCO)nc2ccccc21", "AC50": "inactive"},
      {"smiles": "Nc1c(Cl)ncnc1NCCc1ccc(O)cc1", "AC50": "18.6 µM (active)"},
      {"smiles": "Nc1nc(CCOc2ccc(F)cc2)cs1", "AC50": "inactive"},
      {"smiles": "C=CCc1ccc(O)c(-c2ccc(O)c(CC=C)c2)c1", "AC50": "> 39 µM (inactive)"},
      {"smiles": "CSc1cccc(NC(=O)CCc2ccccc2)c1", "AC50": "inactive"},
      {"smiles": "COc1ccc(SC[C@H](C)CN2CC[C@H](NC(=O)OCc3ccccc3)CCC2=O)cc1", "AC50": "inactive"},
      {"smiles": "c1ccc(-c2nnc(OCC3CCCO3)c3ccccc23)cc1", "note": "(stereo not drawn)", "AC50": "inactive"},
      {"smiles": "O=c1[nH]c(CN2CCOCC2)nc2cc(Cl)ccc12", "AC50": "inactive"},
      {"smiles": "O=C1c2c(O)ccc(O)c2C(=O)c2c(NCCNCCO)ccc(NCCNCCO)c21", "AC50": "17.5 µM (active)"},
      {"smiles": "CN1CCN(C(CNC(=O)c2ccc(Br)o2)c2ccc(F)cc2)CC1", "note": "(stereo not drawn)", "AC50": "inactive"},
      {"smiles": "COc1nc(C)cc(C)c1S(=O)(=O)c1ccc(Cl)cc1", "AC50": "inactive"},
      {"smiles": "CCCCn1c(-c2ccccc2C)nc2cc3[nH]c(=O)c(C(C)C)nc3cc21", "AC50": "inactive"},
      {"smiles": "COc1cc(-c2n[nH]c(=S)n2/N=C/c2cccn2C)cc(OC)c1OC", "AC50": "inactive"},
      {"smiles": "COc1ccc(/C=C2\\CCCCC2=O)cc1", "AC50": "inactive"},
      {"smiles": "O=C(O)c1ccc(-c2nnc(-c3ccccc3)o2)cc1", "AC50": "inactive"},
      {"smiles": "CCOCCCNC(=O)C1CCN(S(=O)(=O)c2c(C)noc2/C=C\\c2ccc(OC)cc2)CC1", "AC50": "inactive"},
      {"smiles": "CCC(=O)Nc1ccc2c(c1)OC[C@@H](C)N(C(=O)NC(C)C)C[C@@H](C)[C@@H](OC)CN(C)C2=O", "AC50": "inactive"},
      {"smiles": "Cc1ccc(-c2nc3ccc([N+](=O)[O-])cc3[nH]2)cc1", "AC50": "7.38 µM (active)"},
      {"smiles": "CCN1/C(=C2\\OC(=S)N(C)C2=O)C=Cc2ccccc21", "AC50": "inactive"},
      {"smiles": "CCN1CCN(c2oc(-c3ccccc3C)nc2S(=O)(=O)c2ccccc2)CC1", "AC50": "inactive"},
      {"smiles": "O=C(N[C@@H](Cc1c[nH]c2ccccc12)C(=O)O)C1CCN(S(=O)(=O)c2cccs2)CC1", "AC50": "inactive"},
      {"smiles": "Cc1cccc(-c2n[nH]c(=S)n2/N=C/C=C/c2ccco2)c1", "AC50": "inactive"},
      {"smiles": "Cc1cnc(C(=O)OCC(=O)N2C(C)CCCC2C)cn1", "note": "(stereo not drawn)", "AC50": "inactive"},
      {"smiles": "CCOC(=O)c1ccc[n+](CC(=O)c2ccc(NC(=O)c3ccccc3)cc2)c1", "AC50": "inactive"},
      {"smiles": "COC(=O)c1sc2nc(SCc3ccccc3C)n(N)c(=O)c2c1C", "AC50": "inactive"},
      {"smiles": "CCCNC(=O)C[C@H]1CC[C@@H]2[C@@H](COc3ccc(NC(=O)c4ccc5c(c4)OCO5)cc3C(=O)N2C)O1", "AC50": "> 39 µM (inactive)"},
      {"smiles": "CCCc1cc(-c2n[nH]c(C(=O)OCC)c2-c2cscn2)c(O)cc1O", "AC50": "inactive"},
      {"smiles": "O=C(N/C(=C\\c1ccc(O)cc1)C(=O)N1CCCCC1)c1ccccc1", "AC50": "inactive"},
      {"smiles": "Cc1cc(N2CCCC2=O)cc(C)c1S(=O)(=O)Nc1c(C)nn(C)c1C", "AC50": "inactive"},
      {"smiles": "O=C(Nc1ccc(O)cc1)C1CCCN1S(=O)(=O)c1ccc(F)cc1", "note": "(stereo not drawn)", "AC50": "10.9 µM (active)"},
      {"smiles": "Cc1ccnc(N2C(=O)c3ccccc3C2=O)c1", "AC50": "inactive"},
      {"smiles": "Cc1cscc1-c1nc(NCC2CC2)nc2ccsc12", "AC50": "inactive"},
      {"smiles": "CC1(C)OC2C(O1)[C@@H](CO)O[C@H]2n1cnc2c(N)ncnc21", "note": "(stereo partly drawn)", "AC50": "inactive"},
      {"smiles": "COc1cc2[nH]c(=S)nc(NCCC(C)C)c2cc1OC", "AC50": "inactive"},
      {"smiles": "Cc1ccc(/C=N/NC(=O)c2cccc(S(=O)(=O)Nc3ccccc3Cl)c2)o1", "AC50": "inactive"},
      {"smiles": "Cc1ccc(S(=O)(=O)N2CCC(C(=O)OCC(=O)NCCc3ccccc3)CC2)cc1C", "AC50": "inactive"},
      {"smiles": "COC(=O)[C@H]1C[C@@H]1[C@H](NP(=O)(c1ccccc1)c1ccccc1)c1ccccc1", "AC50": "inactive"},
      {"smiles": "Cc1ccc(S(=O)(=O)Oc2ccccc2/C=C2/SC(=O)NC2=O)cc1", "AC50": "inactive"}
    ]}
  ]
}
